# Bioassay records deposited in PubChem BioAssay by several laboratories.
# GIRK2 activator = activators of NPY4-receptor-primed GIRK2 channels, summary, cell-based, HEK293, thallium flux. G protein-activated inward rectifier potassium channel 2 (Homo sapiens), P48051. activation (% efficacy), % for hits at 37.5 µM. HEK293 GIRK2/NPY4 cells, thallium flux fluorescence. AID 1259324, 2017. 34,000 tested, under 10 active;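 active means primary screen hit, no activity in plain HEK293 cells, and in GIRK2-only cells above 5% efficacy rising with concentration; inactive means the rest, including fluorescent compounds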;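 further: efficacy is normalized control-subtracted fluorescence 15 s after thallium addition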
# GluA2 TARP mod = modulators of GluA2-stargazin AMPA receptor complexes, primary screen, cell-based, membrane potential dye. AID 1259245, 2017. HEK293 GluA2+stargazin, membrane potential dye (FDSS), glutamate EC50; hits were called plate by plate, in both directions. calls only at 30 µM. 40,000 tested, 3.5% active;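 active means any of four per-well response measures lying three or more SD from its plate-wide compound average, in either direction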
# Target sequence (O88602 whole entry, looked up): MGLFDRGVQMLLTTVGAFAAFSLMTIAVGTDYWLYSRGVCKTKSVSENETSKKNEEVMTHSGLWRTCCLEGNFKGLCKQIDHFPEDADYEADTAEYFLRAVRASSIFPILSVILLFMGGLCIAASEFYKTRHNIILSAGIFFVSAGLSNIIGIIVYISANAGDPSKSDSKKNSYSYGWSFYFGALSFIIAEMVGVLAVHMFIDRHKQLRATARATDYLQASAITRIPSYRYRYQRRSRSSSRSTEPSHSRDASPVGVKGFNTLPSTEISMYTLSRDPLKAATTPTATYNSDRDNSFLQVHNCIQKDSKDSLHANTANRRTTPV
# Target sequence (P19491 whole entry, looked up): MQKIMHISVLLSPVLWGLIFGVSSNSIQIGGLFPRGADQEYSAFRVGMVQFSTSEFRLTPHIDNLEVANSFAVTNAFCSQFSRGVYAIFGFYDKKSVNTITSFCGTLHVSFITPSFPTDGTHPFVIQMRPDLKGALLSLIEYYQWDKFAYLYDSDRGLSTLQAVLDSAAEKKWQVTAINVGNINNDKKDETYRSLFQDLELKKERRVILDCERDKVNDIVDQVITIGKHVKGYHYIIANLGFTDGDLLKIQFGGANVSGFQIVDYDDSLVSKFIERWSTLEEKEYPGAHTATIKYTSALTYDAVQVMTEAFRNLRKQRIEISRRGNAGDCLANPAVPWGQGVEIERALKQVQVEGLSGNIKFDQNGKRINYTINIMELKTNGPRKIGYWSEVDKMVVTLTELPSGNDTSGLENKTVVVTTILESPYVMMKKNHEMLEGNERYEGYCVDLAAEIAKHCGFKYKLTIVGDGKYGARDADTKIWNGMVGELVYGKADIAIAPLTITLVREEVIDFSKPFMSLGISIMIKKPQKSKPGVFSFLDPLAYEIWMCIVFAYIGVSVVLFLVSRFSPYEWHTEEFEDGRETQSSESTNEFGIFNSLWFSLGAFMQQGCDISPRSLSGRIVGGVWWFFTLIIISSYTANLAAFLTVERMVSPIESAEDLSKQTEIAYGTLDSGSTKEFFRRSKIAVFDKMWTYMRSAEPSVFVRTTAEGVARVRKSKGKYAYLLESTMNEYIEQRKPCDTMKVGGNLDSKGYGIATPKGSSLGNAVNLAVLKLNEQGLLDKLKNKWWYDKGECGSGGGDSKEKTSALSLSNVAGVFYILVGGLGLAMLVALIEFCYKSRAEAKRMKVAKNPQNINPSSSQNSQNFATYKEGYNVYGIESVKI
# Active calls of the source: *; i = inactive; nt = no result shown; + = active, no number; ! = not active in a repeat. This excerpt belongs to a sample that is enriched for hits.
SMILES,GIRK2 activator,GluA2 TARP mod
CCOc1ccc(NC(=O)c2sccc2N(C)S(=O)(=O)c2ccccc2)cc1,i,i
CN1C(=O)NC2(CCN(C(=O)c3ccc(Br)o3)CC2)C1=O,i,i
O=C(NCC1CCN(Cc2ccco2)CC1)c1c(F)cccc1F,i,nt
O=C(NCC1CCN(Cc2cccs2)CC1)C(=O)Nc1cc(F)ccc1F,i,i
O=C(NC(c1ccccc1)c1ccccc1)N1CCC(c2cccs2)CC1,i,i
O=C(/C=C/c1ccccc1)N1CCN(Cc2nc(-c3ccco3)cs2)CC1,i,i
CC1(C)CC2CC(C)(CN2Cc2c(O)ccc3ccccc23)C1 (stereo not given),nt,+
CCOc1ccc(-n2nnnc2SC(C)C(=O)Nc2ccccc2C(=O)OC)cc1 (stereo not given),nt,+
CN(C)CCCN(C(=O)c1ccno1)c1nc2ccc(Cl)cc2s1,i,nt
COc1ccc(-c2c(NC(=O)c3ccco3)sc3ccccc3c2=O)cc1OC,i,+
CCc1cc2c(N3CCN(c4nc(C)cc(C)n4)CC3)ncnc2s1,nt,i
O=C(CCc1csc(NS(=O)(=O)c2ccccc2)n1)Nc1ccc(OC(F)(F)F)cc1,i,i
NCC(O)COCC1COc2ccccc2O1 (stereo not given),i,i
O=C(Nc1c2c(nn1-c1ccccc1)CS(=O)(=O)C2)C(=O)N1CCCC1,i,+
O=C(Cc1ccc(Cl)cc1)N1CC(c2nc(-c3ccsc3)no2)C1,i,nt
COCCCn1c(N)c(S(=O)(=O)c2ccc(OC)cc2)c2nc3ccccc3nc21,i,i
Cc1cccc(C(=O)N2CCC3(CC2)CC(=O)c2ccccc2O3)c1,nt,+
O=C(NCC1CCN(C(=O)/C=C/c2ccco2)CC1)c1cc(-c2ccco2)on1,i,i
O=C(Nc1ccc([N+](=O)[O-])cc1)C(=O)N1CCC(O)CC1,nt,i
O=C(NCc1ccccc1)c1nnn(-c2ccccc2)c1-c1ccco1,i,i
CC(C)N1CCC(CNC(=O)c2cccc3ccccc23)CC1,nt,i
O=C(c1ccco1)N1CCN(S(=O)(=O)c2ccccc2F)CC1,i,i
Cc1ccc(CNC(=O)CC2Nc3cc(C)c(C)cc3NC2=O)cc1 (stereo not given),nt,+
CC(C(=O)N1CCN(c2cccc(Cl)c2)CC1)c1ccc([N+](=O)[O-])cc1 (stereo not given),nt,+
CC1=C(C(=O)Nc2cc(C(F)(F)F)ccc2Cl)C(c2ccc(C)cc2)C2=C(CCCC2=O)N1 (stereo not given),nt,+
SMILES,GIRK2 activator,GluA2 TARP mod
COc1cccc(-c2nnc3ccc(OCCNC(=O)Nc4cc(C)ccc4OC)nn23)c1,i,i
CCOc1ccccc1N(C(=O)C(F)(F)F)C1C=CS(=O)(=O)C1 (stereo not given),i,i
O=C(Cc1cccc2ccccc12)NCC1CCN(c2ncccn2)CC1,i,i
CCCn1c(=O)c2c(nc3n2CCCN3c2ccc(Oc3ccccc3)cc2)n(C)c1=O,nt,i
COc1ccc(-c2cc(OCC(=O)Nc3ccc(OC)cc3OC)c3ccccc3n2)cc1,i,i
COc1ccc(OCCCN2C(=O)C3(OCCCO3)c3cccc(C)c32)cc1,i,+!
CC(NC(=O)CCCc1nnc2c(=O)n(-c3ccc(Cl)cc3)ccn12)c1ccccc1 (stereo not given),nt,i
O=C(CCCn1nc(-c2ccc(Cl)cc2)ccc1=O)Nc1ccc2c(c1)OCCO2,i,+
CC(=O)NCCc1nc2ccccc2n1CCCOc1cc(C)ccc1C(C)C,i,+
Cc1nc(NC(=O)Cn2c(-c3cnccn3)nc3ccccc32)sc1C(=O)N(C)C,i,i
N#CC1(C(=O)Nc2ccc(Oc3ccccc3)cc2)CC1,i,nt
COc1cccc(S(=O)(=O)NCCC(O)C2CC2)c1 (stereo not given),i,+
CCOc1ccc2ccccc2c1C(=O)NCC(O)Cc1ccccc1 (stereo not given),i,+
O=C(Cc1ccc(Cl)cc1)N1CCN(c2ccc(Nc3ccccn3)nn2)CC1,i,i
CCCNC(=O)CCCCn1c(=O)c2ccccc2n(CC(=O)NCc2ccc(F)cc2)c1=O,i,+
COc1ccc2nc(-c3ccc(C)c(NC(=O)c4cc(OC)c(OC)c(OC)c4)c3)cn2n1,i,nt
CCOCCn1c(=O)c2c(nc3n(-c4ccc(C(F)(F)F)cc4)c(C)cn23)n(C)c1=O,nt,i
O=C(Nc1cc(-c2ccccc2)nn1CCO)c1ccc(Cl)s1,i,+
Cc1ccc(S(=O)(=O)NCC(c2cccn2C)N(C)C)cc1 (stereo not given),i,i
NC(=O)c1ccc(NC(=O)C(=O)NCC(c2cccs2)N2CCOCC2)cc1 (stereo not given),nt,i
COc1cccc2cc(C(=O)Nc3nnc(-c4cc(C)n(C)n4)o3)oc12,i,+
O=C(Nc1c2c(nn1-c1ccccc1)CS(=O)(=O)C2)C(=O)N1CCCCC1,i,i
C=CCN1CC(c2nc3ccccc3n2Cc2ccc(Cl)c(Cl)c2)CC1=O (stereo not given),nt,i
CC(C)(C)n1nc2c(c1NC(=O)C(=O)N1CCC(C(N)=O)CC1)CS(=O)(=O)C2,i,i
CCCc1nnsc1C(=O)Nc1ccc2c(c1)CN(C(=O)c1ccco1)CC2,i,i
SMILES,GIRK2 activator,GluA2 TARP mod
O=C(NCc1cccnc1)C(=O)Nc1ccc(F)c([N+](=O)[O-])c1,i,i
COC(=O)c1ccccc1NC(=O)C(C)N1C(=O)c2ccccc2S1(=O)=O (stereo not given),nt,i
O=C(Nc1ccc(Cl)cc1)c1ccc(=O)n(Cc2cccc(Cl)c2)c1,i,i
COc1coc(C(=O)NCc2ccc3c(c2)OCO3)cc1=O,i,i
CCN1CCN(c2nc3c(c(=O)n(C)c(=O)n3C)n2CCCOc2ccccc2)CC1,nt,+
COc1ccc(N2CCN(C(=O)c3ccc(S(=O)(=O)N4CCCC4)cc3)CC2)nn1,i,nt
CCC(C)NC(=O)Cn1cnc2c(sc3nc(C)cc(C)c32)c1=O (stereo not given),i,+
COc1ncccc1C(=O)Nc1onc2c1CSC2,i,+
COc1cccc(-n2nnc3c(N4CCN(C(=O)c5ccccc5OC)CC4)ncnc32)c1,nt,i
CCc1ccc(S(=O)(=O)N2CCC(c3nnc(C4CC4)o3)CC2)s1,i,i
COc1ccccc1C(=O)Nc1ccc(Nc2cc(-n3cccn3)nc(C)n2)cc1,i,i
CCOC(=O)c1c(SCC(=O)c2ccccc2)nc(=O)[nH]c1C,i,i
Cc1ccccc1-c1ccc(N2CCN(C(=O)Cc3cccs3)CC2)nn1,i,i
O=C(Cn1c(=O)n(C2CC2)c(=O)c2nscc21)Nc1ccc2c(c1)OCO2,i,i
CCc1ccc(S(=O)(=O)NCC2CCN(C3CCCC3)CC2)s1,i,+
COC(=O)c1ccc2occ(-c3oc4ccc(C(=O)OC)cc4c3O)c2c1,i,+
CCC(C)NC(=O)CCCn1nc(-c2cccc(OC)c2)ccc1=O (stereo not given),nt,i
O=C(NCC1CCN(Cc2ccccc2)CC1)C(=O)Nc1ccc2c(c1)OCO2,i,+
CCCNC(=O)Cn1nc2c(c1NC(=O)CCc1ccc(OC)cc1)CSC2,i,+
